Source: PubChem
An excerpt weighted towards active compounds, which were near 0.45% of everything screened.
Menin MLL FP FL: displaces fluorescein MLL peptide from human menin. FP activity change, % at 61.4 µM. 290,000 tested, under 10 active. Fluorescence polarization, fluorescein-MLL peptide displacement from menin; active = well fitted curve in the direction sought with a large enough effect in the polarisation, not every such curve was filed as active; inconclusive = small, poorly fitted or top-dose-only effect, or effect the other way, or a change in a side signal; inactive = no such curve, though single readings can be large or run the other way; the % refers to the polarisation; note: % of control where 0% means no effect
Menin MLL FP TR: menin-MLL binding inhibition, Texas Red mutant peptide; AID 1768; Potency, µM (series often up to 61.6 µM), for the others: at the top dose FP activity change, negative = inhibition, actives largely listed as inhibitors; O00255; Menin + Texas Red MLL mutant peptide, fluorescence polarization; 270,000 compounds, 0.23% hits; active = well fitted inhibition curve with a large enough effect in the polarisation, with a control signal flat, not every such curve was filed as active; inconclusive = small, poorly fitted or top-dose-only effect, or effect the other way, or a change in a side signal; inactive = no such curve, though single readings can be large or run the other way; the % refers to the polarisation; note: potency is the fitted concentration of half-maximal effect; % of control where 0% means no effect
MLL CXXC-DNA inh: blocks binding of human MLL CXXC domain to DNA; MLL-CXXC / FITC-HOXA9 DNA fluorescence polarization; 290,000 compounds, 0.037% hits; Potency, µM (highest dose often 115 µM), without a hit: top-dose activity change, negative = inhibition, hits mostly inhibitors; active = well fitted inhibition curve with a large enough effect in the polarisation, with a control signal flat, not every such curve was filed as active; inconclusive = small, poorly fitted or top-dose-only effect, or effect the other way, or a change in a side signal; inactive = no such curve, though single readings can be large or run the other way; the % refers to the polarisation; note: potency is the fitted concentration of half-maximal effect
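Fluorescence polarization: 7 uM MLL-CXXC (stock) preincubated 5 min with compounds, then 50 nM fluorescein-HOX-A9 DNA (stock) added; 30 min ambient. Buffer 50 mM Tris-HCl pH 7.5, 50 mM NaCl, 1 mM DTT, 0.05% BSA.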
MBNL1-CUG inh: inhibitors of human MBNL1 binding to CUG repeat RNA | Potency, µM (top dose mostly 57.5 µM), inactives show top-dose activity change, negative = inhibition, usual class: inhibitors | Q9NR56 | AID 2675 | 280,000 compounds, 0.036% hits | TR-FRET MBNL1-His/biotin-(CUG)12 binding, 665/545 ratio; active = well fitted inhibition curve with a large enough effect in the signal ratio, with a control signal flat, not every such curve was filed as active; inconclusive = small, poorly fitted or top-dose-only effect, or effect the other way, or a change in a side signal; inactive = no such curve, though single readings can be large or run the other way; the % refers to the signal ratio; note: potency is the fitted concentration of half-maximal effect; % is set by controls: 0 for no effect and ±100 for the full control effect
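His-tagged MBNL1 binding to biotinylated (CUG)12 RNA was measured by TR-FRET using terbium anti-His antibody (0.055 ng/ul final) and streptavidin-XL665 (5 nM final). Compounds were titrated 92 nM to 58 uM; 60 min at room temperature.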
S-ASM inh: blocks human secretory acid sphingomyelinase; P17405; Potency, µM (top dose mostly 57.5 µM), inactives show top-dose activity change, negative = inhibition, actives largely listed as inhibitors; 340,000 compounds, 0.006% hits; placental ASM, HMU-PC fluorogenic substrate, 60 min; active = well fitted inhibition curve with a large enough effect; inconclusive = small, poorly fitted or top-dose-only effect; inactive = no such curve, though single readings can be large or run the other way; note: potency is the fitted concentration of half-maximal effect
Target sequence (P17405 47-631 limits assumed): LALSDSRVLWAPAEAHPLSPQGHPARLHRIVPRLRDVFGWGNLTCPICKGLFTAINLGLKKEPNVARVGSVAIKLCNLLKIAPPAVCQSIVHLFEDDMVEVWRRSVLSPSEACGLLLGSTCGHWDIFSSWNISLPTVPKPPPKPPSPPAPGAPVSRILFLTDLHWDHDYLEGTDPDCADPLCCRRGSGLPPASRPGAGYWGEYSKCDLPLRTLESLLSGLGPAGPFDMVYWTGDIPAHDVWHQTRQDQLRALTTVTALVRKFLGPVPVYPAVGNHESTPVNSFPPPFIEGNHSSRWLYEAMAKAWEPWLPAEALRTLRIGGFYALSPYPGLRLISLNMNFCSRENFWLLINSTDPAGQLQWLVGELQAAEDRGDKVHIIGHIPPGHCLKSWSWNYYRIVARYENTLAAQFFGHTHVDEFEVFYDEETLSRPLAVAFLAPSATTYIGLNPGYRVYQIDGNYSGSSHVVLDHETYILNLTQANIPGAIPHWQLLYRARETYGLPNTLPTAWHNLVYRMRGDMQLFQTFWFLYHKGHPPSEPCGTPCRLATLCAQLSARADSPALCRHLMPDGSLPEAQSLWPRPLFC
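Steps: dispense placental human ASM, pin compound, wait 10 min at room temperature, add HMU-PC0 substrate at 9 uM final, incubate 60 min at 37 °C, add stop solution raising pH to 10, read fluorescence.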
Akt phos inh: inhibitors of Akt phosphorylation; Neuro2A IGF-stimulated pAkt S473 HTRF, 20 min; hits give low values; activity change, % for hits at 50 µM; 360,000 compounds, 0.32% hits; AID 651550; in the data active = activity change below about -80%; inconclusive = mostly about -51% to -80%; note: % is set by controls: 0 for no effect and ±100 for the full control effect
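Neuro2A cells (4,500/well, DMEM with 0.5% FBS) were treated with compound at a single 50 µM final concentration, stimulated with 6 nM IGF for 20 min at 37 °C, and lysed. Phospho-Akt Ser473 was read by HTRF as 665/615 ratio ×10^4.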
Active calls of the source: *; i = inactive; ? = inconclusive; . = not tested or not shown; [ ] = dose if it differs, or a comment.

SMILES	Menin MLL FP FL	Menin MLL FP TR	MLL CXXC-DNA inh	MBNL1-CUG inh	S-ASM inh	Akt phos inh
Cc1ccc(NC(=O)COc2ccccc2)cc1Cl	1	2%	2%	-3%	0%	i
CC(C)C(=O)Nc1ccc(NC(=O)c2ccc3c(c2)OCO3)cc1	3	?	2%	6%	1%	i
CCOC(=O)C[n+]1c(C)csc1C	-1	7%	0%	-11%[11.5 µM]	1%	i
O=C(Nc1nncs1)C1c2ccccc2Oc2ccccc21	2	1%	0%	12%	3%	-102%*
O=C(/C=C/c1ccccc1)c1ccccn1	4	-14%	4%	-3%	5%	-119%*
COc1ccc(NC(=O)CCCNS(=O)(=O)c2cccs2)cc1	2	0%	3%	-2%	1%	i
Cn1c(NC(=O)c2ccc(Br)o2)cc(=O)n(C)c1=O	-2	32%	6%	16%	3%	-116%*
Nc1nonc1-c1nc2ccccc2n1CC(=O)N/N=C\c1ccc(-c2ccc(Cl)cc2)o1	11	10µM*	49%	-10%	2%	i
O=C(N/N=C/c1ccccc1Cl)c1nc2ccc([N+](=O)[O-])cc2c(=O)[nH]1	3	6%	8%	7%	-3%	i
S=c1[nH]nc(-c2cccc(Br)c2)o1	3	6%	8%	230%	5%	-108%*
COc1ccc(NC(=O)/C(C#N)=C/c2ccc(OCc3ccccc3F)cc2)cc1	10	18µM*	6%	.	1%	i
O=C(CCCCn1c(=O)c2ccccc2n(CC(=O)Nc2ccc(F)cc2)c1=O)NCc1ccco1	1	7%	-1%	-9%	-3%	i
O=C(Nc1ccc2c(c1)OCCO2)C1CCCN1S(=O)(=O)c1ccc(Cl)cc1 (stereo not drawn)	-1	7%	1%	-8%	0%	-111%*
CCNc1cc(=O)n(C)c(=O)n1C	1	10%	17%	-8%	-1%	-122%*
COc1ccc(NC(=O)/C(Cl)=C(/Cl)S(=O)(=O)Cc2ccccc2)cn1	2	0%	11%	-2%	-13%	i
COCCN(CCOC)S(=O)(=O)c1ccc(C(=O)NC2CCN(Cc3ccccc3)CC2)cc1	1	-5%	-4%	10%	-2%	-113%*
COc1cccc(C2C(C(=O)c3ccco3)=C(O)C(=O)N2CCN(C)C)c1OC (stereo not drawn)	7	0%	18%	.	1%	i
NC[C@@H](O)c1ccc(O)c(O)c1	-7	-19%	.	.	.	.
O=C(Nc1ccccc1O)N1c2ccccc2Sc2ccccc21	-3	?	28%	-7%	25µM*	i
Brc1ccccc1-c1nc2c3ccccc3ncn2n1	.	.	.	.	1%	i
C=CCn1cc(-c2ccc(Cl)cc2)cc(C#N)c1=O	-2	-1%	-12%	11%	132%	i
CCn1cnc2sc(C(=O)N(Cc3ccc(N(C)C)cc3)Cc3ccco3)c(C)c2c1=O	4	-11%	1%	-10%	-4%	-109%*
Cc1ccc(C(=O)NC2CCN(CCCC(=O)c3ccc(F)cc3)CC2)cc1	0	-7%	0%	-1%	-1%	i
COc1cc2nc(SCc3ccc(Cl)cc3Cl)n(Cc3cccs3)c(=N)c2cc1OC	1	40µM*	21%	-6%	?	i
Cc1ccc(N/C=C(\C2OC(=O)c3ccccc32)[N+](=O)[O-])c(C)c1 (stereo not drawn)	-17	-5%	-1%	?	-4%	i
SMILES	Menin MLL FP FL	Menin MLL FP TR	MLL CXXC-DNA inh	MBNL1-CUG inh	S-ASM inh	Akt phos inh
COc1ccc2c(-c3ccccc3)cc(SC(C)C(N)=O)nc2c1 (stereo not drawn)	-1	19%	17%	?	6%	i
O=C(N/N=C/c1ccc(OC(F)F)cc1)c1ccc(CSc2nc3ccccc3[nH]2)cc1	2	?	-2%	.	-11%	i
Cc1nc(NC2=NCN(CCCN3CCOCC3)CN2)nc2c(C)cccc12	6	6%	-4%	-15%	12%	i
O=C(NCc1n[nH]c(=S)n1-c1ccc(Br)cc1)c1cccs1	-6	19%	4%	-5%	14%	i
CC[C@@H](C)[C@H](CNC)NC[C@@H](Cc1cccc2ccccc12)NCCc1cccc(C(F)(F)F)c1	1	32µM*	127%	1%	-8%	i
O=C(NCc1ccccn1)C1CC(c2ccc(Cl)c(Cl)c2)=NO1 (stereo not drawn)	2	-21%	19%	3%	-1%	i
COc1cc(NCCCC(C)N)c2ncccc2c1 (stereo not drawn)	?	?	3%	?	14%	i
O=C(CSc1nc2ccccc2o1)Nc1nncs1	8	-10%	0%	-3%	0%	-116%*
COc1cccc(CNC(=O)CSCc2cnn(-c3ccccc3)c2-n2cccc2)c1OC	-17	-5%	21%	-11%	-4%	-119%*
CCOC(=O)c1cnc2c(OC)cccc2c1N1CCN(c2ccccc2OC)CC1	-2	-11%	-5%	?	-6%	i
COC(=O)c1ccc(OC)c(-c2c(OC)cc(OC)cc2OC)c1	-1	6%	7%	-18%	-1%	i
O=C(NN1C(=O)C2C3C=CC(C4CC34)C2C1=O)c1ccccc1Cl (stereo not drawn)	3	-14%	4%	-2%	4%	i
O=C(CSc1nnc2c3ccccc3c3ccccc3c2n1)Nc1ccccc1	2	13µM*	5%	-2%	.	.
CCCCCCn1c(SCC(=O)c2c(N)n(C)c(=O)n(C)c2=O)nc2ccccc21	-1	1%	-15%	3%	0%	-98%*
O=C(O)c1cccc(-n2cccc2/C=N/O)c1	4	10%	7%	2%	-5%	-109%*
CN/C=C1\C(=O)C(C)(C)Oc2ccc3ccc(=O)oc3c21	-1	1%	-4%	25%	-1%	-93%*
CC1=C(C(=O)OCC2CCCO2)C(c2ccccc2)C2=C(CCCC2=O)N1 (stereo not drawn)	-4	-4%	13%	9%	296%	i
COC(=O)N/N=C/c1ccc([N+](=O)[O-])o1	-1	0%	-5%	?	-3%	-115%*
CC(=O)Nc1ccc(NC(=O)[C@@H]2CCCN2S(=O)(=O)c2ccc3c(c2)OCCO3)cc1	3	-7%	2%	-2%	-3%	i
CCN(C(=O)CCS(=O)(=O)c1ccc(Br)cc1)c1ccc2c(c1)OCO2	1	?	12%	-4%	1%	-108%*
